Reference: PubChem BioAssay (NCATS)
Values without a mark were called inactive. Records with an inconclusive call do not appear. Active and inactive are the calls of the source. Unless noted, calls follow the shape of the dose curve; as a rule, active = well fitted curve in the direction sought with a large enough effect; inconclusive = small, poorly fitted or top-dose-only effect, or another doubt; inactive = no such curve, though single readings can be large; an effect the other way counts as inactive or inconclusive.

How the values were obtained:
[1] = qHTS assay for small molecule activators of the p53 signaling pathway (AID 651743; active = well fitted activation curve with a large enough effect in the signal ratio, not every such curve was filed as active; the % refers to the signal ratio; also: % of control where 0% means no effect); settings: HCT-116 p53RE-bla, beta-lactamase FRET ratio, 16 h; hits give high values
How it was run: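 Following 16 hours of compound exposure at 37 C, HCT-116 cells bearing the p53RE-bla reporter were loaded with LiveBLAzer B/G FRET substrate for 2 hours at room temperature and fluorescence intensity was recorded.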

[2] = qHTS assay for small molecule activators of the nuclear factor-kappa B (NF-kB) signaling pathway (AID 651749; active = well fitted activation curve with a large enough effect in the signal ratio; the % refers to the signal ratio; also: % of control where 0% means no effect); settings: NF-kB-bla ME-180 cells, beta-lactamase FRET ratio, 16 h; hits give high values
Text: National Center for Advancing Translational Sciences [NCATS] NIH Chemical Genomics Center [NCGC] U.S. Environmental Protection Agency [EPA] National Institutes of Environmental Health Sciences [NIEHS] National Toxicology Program [NTP] Assay Overview: Transcription factors and their stimulated target gene expression play pivotal roles across many cellular processes including responses to environmental stimuli. Proper regulation of associated pathways is critical to maintain cell health and function. Constitutive activation of transcription factor pathways has been implicated in tumors as it may block cellular functions such as apoptosis and lead to invasion and metastasis. One important transcription factor that stimulates gene expression in response to cytokines, UV radiation, and other stimuli is nuclear factor-kappa B (NF-kB). To measure activation of the NF-kB pathway, the NF-kB-bla ME-180 cell line stably expressed beta-lactamase reporter gene under the regulation of a NF-kB response element was obtained from Invitrogen. This assay allows measurement of the NF-kB pathway activity induced by compounds in a ME-180 cell line. This system quantitates NF-kB activity using a FRET-based assay system where beta-lactamase expression disrupts FRET, allowing for fluorescent measurement of activity.
Assay Protocol Summary: For toxicology screening, 2,000 cells in 5 uL/well were dispensed into black, clear-bottom 1536-well plates using a Multidrop Combi (Thermo Scientific) dispenser. Following transfer of 23 nL compound or DMSO vehicle by a pin tool, the plates were incubated 16 hr at 37C and 5% CO2.

[3] = target: Tumor necrosis factor (Homo sapiens) (UniProt P01375); assay: qHTS assay to identify small molecules that stimulate Tumor Necrosis Factor-alpha (TNF-alpha) secretion (AID 651757; active = well fitted curve in the direction sought with a large enough effect in the signal ratio; the % refers to the signal ratio; also: 0% is about no effect); settings: Human cells, HTRF 665/615 ratio; series mostly up to 92.2 µM
Tumor necrosis factor (Homo sapiens), sequence (P01375 whole entry, looked up): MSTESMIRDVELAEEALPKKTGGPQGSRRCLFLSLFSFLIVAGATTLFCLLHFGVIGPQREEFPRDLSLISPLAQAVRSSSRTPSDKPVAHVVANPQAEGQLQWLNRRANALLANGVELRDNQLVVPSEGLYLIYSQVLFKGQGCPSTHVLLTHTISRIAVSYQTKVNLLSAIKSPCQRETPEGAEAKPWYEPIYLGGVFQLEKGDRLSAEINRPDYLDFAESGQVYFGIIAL
How it was run: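 Secreted TNF-alpha quantified by TR-FRET sandwich of two labeled anti-TNF-alpha antibodies, incubated 3 hr at room temperature. Preceded by 17 hr, 37 C compound treatment of THP-1 cells at 3000 cells/well.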

[4] = qHTS assay for environmental chemicals that activate the Aryl hydrocarbon Receptor (AhR) signaling pathway (AID 651777); settings: 1A2-DRE human hepatoma cells, luciferase, 24 h; activation: hits give high values; also: nearly all actives have a fitted effect of over 15% in size; also: potency is read from the fitted curve at half-maximal effect; as to activation: % of control where 0% means no effect
How it was run: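 Concentration–response screening used 1,200 1A2-DRE cells per well, 24 hr compound exposure (37 C, 5% CO2), and One-Glo luminescence as the AhR-driven CYP1A2 reporter signal.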

[5] = target: Peroxisome proliferator-activated receptor alpha (Homo sapiens) (UniProt Q07869); assay: qHTS assay for small molecule agonists of the peroxisome proliferator-activated receptor alpha (PPARalpha) signaling pathway (AID 651778); settings: PathHunter PPARalpha complementation, chemiluminescence, 6 h; hits give high values; also: % of control where 0% means no effect
Peroxisome proliferator-activated receptor alpha (Homo sapiens), sequence (Q07869 whole entry, looked up, the tested form may be a part): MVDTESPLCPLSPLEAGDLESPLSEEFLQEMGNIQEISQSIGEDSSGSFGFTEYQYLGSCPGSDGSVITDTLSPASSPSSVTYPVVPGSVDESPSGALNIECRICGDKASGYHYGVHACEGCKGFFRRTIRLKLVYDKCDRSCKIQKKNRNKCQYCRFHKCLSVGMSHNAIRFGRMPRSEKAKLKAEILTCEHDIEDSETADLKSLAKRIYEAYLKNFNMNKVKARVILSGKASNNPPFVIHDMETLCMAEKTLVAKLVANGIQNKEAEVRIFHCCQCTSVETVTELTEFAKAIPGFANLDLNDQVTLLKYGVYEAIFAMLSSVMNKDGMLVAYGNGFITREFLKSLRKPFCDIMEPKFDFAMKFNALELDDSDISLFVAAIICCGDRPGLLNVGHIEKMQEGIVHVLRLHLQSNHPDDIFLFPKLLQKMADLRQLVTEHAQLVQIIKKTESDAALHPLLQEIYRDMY
How it was run: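 Enzyme-fragment complementation assay in which ligand-bound PPARalpha translocates and forms an active enzyme that generates chemiluminescence. Cells were plated overnight, exposed to compound for 6 hr at 37 C, and then given detection reagent for 60 min at room temperature.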

[6] = target: Nuclear receptor ROR-gamma (Homo sapiens) (UniProt P51449); assay: qHTS assay for small molecule antagonists of the retinoid-related orphan receptor gamma (ROR-gamma) signaling pathway (AID 651802); settings: ROR-gamma antagonist cell reporter assay; series mostly up to 92.2 µM;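 also: CHO cells with doxycycline-induced ROR-gamma expression; luciferase reporter luminescence driven by ROR response element; % is scaled to controls: 0 for no effect and ±100 for the full control effect; nearly all actives have a fitted effect of over 60% in size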
Nuclear receptor ROR-gamma (Homo sapiens), sequence (P51449 whole entry, looked up): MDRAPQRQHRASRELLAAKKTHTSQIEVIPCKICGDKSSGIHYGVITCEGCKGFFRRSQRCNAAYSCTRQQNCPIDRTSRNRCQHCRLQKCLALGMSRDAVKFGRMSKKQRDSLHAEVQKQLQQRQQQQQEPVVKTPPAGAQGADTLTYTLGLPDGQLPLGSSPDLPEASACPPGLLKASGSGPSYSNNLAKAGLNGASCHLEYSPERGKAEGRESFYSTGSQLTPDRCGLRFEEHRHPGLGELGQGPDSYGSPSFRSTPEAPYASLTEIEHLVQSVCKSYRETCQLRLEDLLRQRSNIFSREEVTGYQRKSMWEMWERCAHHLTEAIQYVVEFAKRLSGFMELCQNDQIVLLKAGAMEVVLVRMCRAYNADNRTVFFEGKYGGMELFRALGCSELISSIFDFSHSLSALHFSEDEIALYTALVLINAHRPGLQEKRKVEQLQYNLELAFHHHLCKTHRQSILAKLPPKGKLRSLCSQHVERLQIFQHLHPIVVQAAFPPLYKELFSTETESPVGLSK
How it was run: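 Luminescence (One-Glo, 30 min RT) measured 16 h after compound addition and doxycycline induction at 37C. Reporter: RORE-luciferase under TET-inducible ROR-gamma in CHO cells.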

[7] = qHTS assay for small molecule agonists of the antioxidant response element (ARE) signaling pathway (AID 651741; active = well fitted activation curve with a large enough effect in the signal ratio; the % refers to the signal ratio; also: potency is read from the fitted curve at half-maximal effect); settings: HepG2 ARE-bla reporter, beta-lactamase FRET ratio, 16 h
How it was run: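 Stably integrated ARE-beta-lactamase reporter HepG2 cells; 16 h compound incubation, 37 C; LiveBLAzer FRET substrate 2 h at room temperature; fluorescence intensity.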

[8] = qHTS assay for small molecule disruptors of the mitochondrial membrane potential - 1 hr assay (AID 651754; calls by dose curve; also: potency is read from the fitted curve at half-maximal effect; nearly all actives have a fitted effect of over 35% in size)
How it was run: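 Mitochondrial potential in living HepG2 cells after 1 hr compound treatment at 37C was read with Mito-MPS dye added for a further 30 min. Red aggregate and green monomer fluorescence were measured; loss of potential leaves dye as cytoplasmic monomers.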

[9] = qHTS assay to identify small molecules that stimulate interleukin-8 (IL-8) secretion (AID 651758; active = well fitted activation curve with a large enough effect in the signal ratio; the % refers to the signal ratio; also: 0% is about no effect); settings: HTRF ratio (665/615); series mostly up to 92.2 µM
How it was run: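 Compounds are added to THP-1 cells (2000 per well) and left 16 hrs at 37 C. A labeled anti-IL-8 antibody pair is then added, and IL-8 secretion is measured by time-resolved FRET after 1-3 hrs at room temperature.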

[10] = qHTS assay for small molecule disruptors of the mitochondrial membrane potential - 5 hr assay (AID 651755; calls by dose curve; also: potency is read from the fitted curve at half-maximal effect; nearly all actives have a fitted effect of over 40% in size); settings: JC-1-type ratio dye
How it was run: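 Read-out: ratiometric Mito-MPS fluorescence, green monomer (ex 490/em 535) vs red mitochondrial aggregate (ex 540/em 590). HepG2 cells treated 5 hr at 37C before 30 min dye loading.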

## CC(=O)O[C@@H]1CC(C)=C2[C@H]1[C@H](C)CC[C@H]2/C=C(\C)C(=O)O
[1]
  activation: -5.82%
[2]
  activation: 0.932%
[3]
  outcome: inactive
[4]
  activation: -0.287%
[5]
  max response: -0.232%
[6]
  outcome: inactive

## CC(=O)O[C@H]1C(=O)[C@@]2(C)[C@H]([C@H](OC(=O)c3ccccc3)[C@]3(O)C[C@H](OC(=O)[C@H](O)[C@@H](NC(=O)c4ccccc4)c4ccccc4)C(C)=C1C3(C)C)[C@]1(OC(C)=O)CO[C@@H]1C[C@@H]2O
[1]
  activation: 23.6%
[2]
  activation: 4.74%
[4]
  activation: 0.595%
[5]
  max response: -1.23%

## Cc1ccc(N)cc1O
[7]
  Potency: 42.2 µM (active)
[1]
  activation: 1.03%
[8]
  Potency: 23.7 µM (active)
[3]
  outcome: inactive
[9]
  outcome: inactive
[4]
  Potency: 44.7 µM (active)
[5]
  max response: -3.15%
[6]
  outcome: inactive

## Nc1ccccc1N
[7]
  Potency: 18.8 µM (active)
[1]
  activation: 9.56%
[2]
  activation: -0.857%
[8]
  Potency: 3.76 µM (active)
[10]
  Potency: 5.96 µM (active)
[5]
  max response: -5.51%
[6]
  outcome: inactive
